Results filed as inconclusive are left out. Calls of active or inactive are those of the source. The calls were made as follows: active = hit-call score of the fitted dose curve at least 0.9, where 1 is the maximum; inconclusive = response in the unintended direction; inactive = score below 0.9.

This assay in a line: CLD_ACTIN_48hr: CellzDirect (CLD) Gene Expression Assay for Baseline Control (Actin) at 48 hours (AID 2283702). On the procedure: CLD_48hr is a cell-based, multiplexed-readout assay that uses hepatocyte, a human liver primary cell, with measurements taken at 48 hours after chemical dosing in a 96-well plate.CLD_ACTIN_48hr is one of 16 assay component(s) measured or calculated from the CLD_48hr assay. It is designed to make measurements of mRNA induction, a form of inducible reporter, as detected with chemiluminescence signals by Quantitative Nuclease Protection Assay (qNPA) technology.Data from the assay component CLD_ACTIN_48hr was analyzed at the endpoint, CLD_ACTIN_48hr, in the positive analysis fitting direction relative to DMSO as the negative control and baseline of activity. Using a type of inducible reporter, gain-of-signal activity can be used to understand changes in the reporter gene as they relate to the gene ACTA1. Furthermore, this assay endpoint can be referred to as a secondary readout, because this assay has produced multiple assay endpoints where this one serves a background control function. To generalize the intended target to other relatable targets, this assay endpoint is annotated to the background measurement intended target family, where subfamily is baseline control.
Human hepatocyte cultures were treated daily for two consecutive days with fresh dosing solutions containing appropriate concentrations of the 320 ToxCast chemicals (chemical identities were blinded to CellzDirect and other ToxCast collaborators), vehicle control (0.2% DMSO), and positive control inducers as summarized in Table 1. Due to the large number of treatment groups and chemicals examined, the ToxCast chemicals were divided into two groups (spanning two independent cultures of hepatocytes from separate donor preparations (Hu778: ToxCast plates 1 and 2; Hu776: ToxCast plates 3 and 4). Each preparation of human hepatocyte cultures was treated with respective vehicle control, medium only control, set of six positive controls/reference chemicals for the five hepatic receptor pathways, and a subset of eight of the ToxCast chemicals (indoxacarb, pyrithiobac-sodium, norflurazon, cyhalofop-butyl, methomyl, thiram, acetochlor, and propiconazole). These replicate data, coupled with internal replicates designed within the blinded ToxCast chemical library, provided additional data to evaluate interindividual differences between hepatocyte preparations and their potential impact on chemical profiles.Cell morphology and integrity were evaluated using phase-contrast microscopy as an indicator of hepatocyte cell health (Tyson & Green, 1987). Cultures for each treatment group (i.e., media, vehicle [0.2% DMSO], positive control inducers [multiple concentrations], and the ToxCast chemicals [multiple concentrations]) were observed and cell morphology was assessed relative to vehicle control cultures at each harvest time point (0, 6, 24, or 48 h). […] Images were evaluated at the conclusion of the study to assess changes in cell integrity and account for the effects of chemical exposure on uncharacteristic changes in concentration-dependent gene expression profiles. The results from these determinations of apparent cytotoxicity were annotated (yes/no) alongside the corresponding qNPA data for reference.At the conclusion of each treatment period, hepatocyte cultures (96-well) were washed with 1 volume of HBSS, lysed by addition of 25 ul ArrayPlate lysis buffer (HTG, Tucson, AZ), and 70 ul/well of Denaturation Oil, denatured by incubation at 95C for 10 min, and frozen at approximately -70C until analysis by nuclease protection assay (qNPA) (Roberts et al., 2007). For qNPA analysis, cell lysates were thawed at 50C for approximately 30 min, qNPA probes were added, and samples were incubated at 95C for 10 min to begin the detection process by denaturing the target RNA, dissociating the duplexes and secondary structure hybridization. At the conclusion of the hybridization period, S1 nuclease reagent was added to each sample to digest all nonprotected nucleotides at 50C for 60-90 min. […]
`O=C(O)COc1ccc(Cl)cc1Cl`: the molecule was classed as inactive.
Next, `O=[N+]([O-])c1c(Cl)c(Cl)c(Cl)c(Cl)c1Cl`: “inactive”; `CNC(=O)CSP(=S)(OC)OC`: “inactive”.
Under `CCS(=O)(=O)c1cccnc1S(=O)(=O)NC(=O)Nc1nc(OC)cc(OC)n1` stands “inactive”.
Next, `CCN(CC)C(=O)SCc1ccc(Cl)cc1`: “inactive”; `CCOCN(C(=O)CCl)c1c(C)cccc1CC`: “inactive”.
For `O=C(NC(=O)c1c(F)cccc1F)Nc1ccc(OC(F)(F)C(F)OC(F)(F)F)c(Cl)c1` (stereo not drawn), the result was inactive.
Under `O=S(=O)(O)C(F)(F)C(F)(F)C(F)(F)C(F)(F)C(F)(F)C(F)(F)C(F)(F)C(F)(F)F` stands “inactive”.
On to `COC(=O)c1ccccc1S(=O)(=O)NC(=O)Nc1nc(C)nc(OC)n1`, for which the outcome was inactive.
Next, `CC[C@H](C)[C@H]1O[C@]2(C=C[C@@H]1C)C[C@@H]1C[C@@H](C/C=C(\C)[C@@H](O[C@H]3C[C@H](OC)[C@@H](O[C@H]4C[C@H](OC)[C@@H](O)[C@H](C)O4)[C@H](C)O3)[C@@H](C)/C=C/C=C3\CO[C@@H]4[C@H](O)C(C)=C[C@@H](C(=O)O1)[C@]34O)O2` (tested in a mixture with another compound): “inactive”.
Under `N#Cc1c(Cl)c(Cl)c(Cl)c(C#N)c1Cl` stands “inactive”; under `O=C(O)CCCOc1ccc(Cl)cc1Cl`, “inactive”; under `Oc1cc(Cl)ccc1Oc1ccc(Cl)cc1Cl`, “inactive”.
For `O=[N+]([O-])/N=C1\NCCN1Cc1ccc(Cl)nc1`, the result was inactive.
With `CC(C)N(C(=O)COc1nnc(C(F)(F)F)s1)c1ccc(F)cc1`, the result was inactive.
`CNC(=O)/C=C(\C)OP(=O)(OC)OC`: the molecule was called inactive.
Turning to `O=C1c2ccccc2C(=O)N1SC(Cl)(Cl)Cl`, the result was inactive.
Under `CNC(=O)Oc1cccc(N=CN(C)C)c1` stands “inactive”.
Take `CCC(C)(NC(=O)c1cc(Cl)c(C)c(Cl)c1)C(=O)CCl` (stereo not drawn): the outcome was inactive.
Next, `Cc1[nH]c(=O)n(C(C)(C)C)c(=O)c1Cl`: “inactive”; `CC(C)OC(=O)Nc1cccc(Cl)c1`: “inactive”; `OCCOc1ccccc1`: “inactive”.
As to `CNC(=O)Oc1ccccc1OC(C)C`, the molecule was classed as inactive.
In the case of `Cc1cc(C)nc(NC(=O)NS(=O)(=O)c2ccccc2C(=O)OC2COC2)n1`, the molecule was called inactive.
In the case of `N#CN`, the outcome was inactive.
In the case of `CC1(c2ccc(Oc3ccccc3)cc2)OC(=O)N(Nc2ccccc2)C1=O` (stereo not drawn), the result was inactive.
Under `O=C(O)C(F)(F)C(F)(F)C(F)(F)C(F)(F)C(F)(F)C(F)(F)C(F)(F)F` stands “inactive”.
Under `COP(=O)(OC)OC=C(Cl)Cl` stands “inactive”.

The record behind these values is PubChem BioAssay (EPA / NIEHS).
